Assay outcomes from PubChem.
NPR1 activator – GC-A (human) enzyme activation. HEK293 GC-A cells, cGMP TR-FRET, EC30 ANP; 0% at EC30 ANP, 100% saturating ANP. P16066. activation, % at 10 µM. actives 0.14% (n = 370,000); in the data active means activation above about 40%
MsrA inh – inhibits bovine methionine sulfoxide reductase A; purified bovine MsrA, absorbance read-out; inhibition, % at 15.5 µM; actives 0.75% (n = 360,000); in the data active means inhibition above about 4.5%;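 further: 0% = vehicle wells with enzyme and 100% = reference inhibitor wells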
HTR2A ag – mouse HTR2A agonism via beta-arrestin recruitment. activation, % at 7.6 µM. actives 0.66% (n = 360,000). CHO-K1 mHTR2A beta-arrestin complementation, luminescence; percent of 30 µM serotonin response. P35363;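 active means activation above a run cutoff, the mean activation of all tested compounds plus 3 SD, cut at about 14% in these data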;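 further: 0% = plate median of compound wells and 100% = 30 µM serotonin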
MsrA act – activates bovine MsrA enzyme. purified bovine MsrA, absorbance read-out. activation, % at 10.6 µM. actives 0.3% (n = 360,000). AID 602163; in the data active means activation above about 7.5%;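 further: 0% = vehicle and 100% = reference activator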
NPR2 activator – GC-B (human) receptor activation; P20594; HEK293-GC-B cells, CNP EC30, cGMP TR-FRET; 0% at EC30 CNP, 100% saturating CNP; activation, % at 10 µM; actives 0.11% (n = 370,000);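 active means activation at 10 µM reaching about 35% in either raw or pattern-adjusted values, limit read from the data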
Target sequence (P20594 whole entry, looked up): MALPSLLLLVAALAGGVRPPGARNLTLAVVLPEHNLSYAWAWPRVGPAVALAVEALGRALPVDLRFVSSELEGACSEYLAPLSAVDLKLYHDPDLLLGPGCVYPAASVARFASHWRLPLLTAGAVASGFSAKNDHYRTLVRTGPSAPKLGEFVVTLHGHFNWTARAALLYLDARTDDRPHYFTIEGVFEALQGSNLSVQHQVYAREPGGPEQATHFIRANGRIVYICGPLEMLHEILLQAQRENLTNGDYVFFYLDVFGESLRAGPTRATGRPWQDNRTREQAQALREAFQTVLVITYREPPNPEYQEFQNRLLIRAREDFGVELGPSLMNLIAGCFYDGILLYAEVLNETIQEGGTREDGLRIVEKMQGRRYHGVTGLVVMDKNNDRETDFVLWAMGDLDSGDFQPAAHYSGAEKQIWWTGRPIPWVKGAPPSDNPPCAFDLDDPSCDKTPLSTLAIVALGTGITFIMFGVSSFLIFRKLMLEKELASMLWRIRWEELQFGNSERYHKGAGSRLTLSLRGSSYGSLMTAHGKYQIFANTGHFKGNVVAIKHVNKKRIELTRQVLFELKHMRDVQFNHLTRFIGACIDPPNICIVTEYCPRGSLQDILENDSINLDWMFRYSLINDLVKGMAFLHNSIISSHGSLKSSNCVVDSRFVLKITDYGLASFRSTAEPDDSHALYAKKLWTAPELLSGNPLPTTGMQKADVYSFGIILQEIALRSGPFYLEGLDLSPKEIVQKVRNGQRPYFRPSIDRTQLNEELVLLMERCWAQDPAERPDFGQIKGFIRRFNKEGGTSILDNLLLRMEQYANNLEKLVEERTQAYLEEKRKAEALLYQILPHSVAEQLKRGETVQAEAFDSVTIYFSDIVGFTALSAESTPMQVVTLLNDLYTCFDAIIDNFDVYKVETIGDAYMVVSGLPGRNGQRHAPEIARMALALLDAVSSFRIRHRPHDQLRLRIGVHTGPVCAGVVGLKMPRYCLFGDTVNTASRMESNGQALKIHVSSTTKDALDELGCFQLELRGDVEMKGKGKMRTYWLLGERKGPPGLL
MOR ag counter – OPRM1 agonism in mouse HTR2A counterscreen | actives 5.3% (n = 2,300) | U2OS OPRM1 beta-arrestin PathHunter, luminescence; DMSO 0%, DAMGO 9.3 µM 100% | activation, % at 9.3 µM | shares compounds with HTR2A ag;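 active means mean activation above the mean of DMSO-only wells plus 3 SD, cut at about 0.5% in these data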
HTR2A ag conf – confirmation of mouse HTR2A serotonin receptor agonists. shares compounds with HTR2A ag. CHO-K1 PathHunter beta-arrestin recruitment, luminescence; DMSO 0%, 30 µM serotonin 100%. activation, % at 7.6 µM. actives 19% (n = 2,300). AID 624381;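 active means mean activation across triplicates above the hit threshold derived in the original primary screen, cut at about 15% in these data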
* hit, by the source's call; . = not tested or not shown. Shown are actives, neighbours in structure and some others; about 1.8% of the full set was active somewhere.

SMILES | NPR1 activator | MsrA inh | HTR2A ag | MsrA act | NPR2 activator | MOR ag counter | HTR2A ag conf
O=C(NCCCc1ccccc1)C1CCN(c2nc(-c3ccc(Br)cc3)cs2)CC1 | -2 | . | . | . | 11 | . | .
Cc1ccc(C2CCC3(CCC(=O)N3CCOC(=O)Nc3cccc(C#N)c3)CC2)cc1 (stereo not given) | 2 | . | . | . | 2 | . | .
Cn1c(NCC2CCCO2)nc2c1c(=O)n(Cc1ccccc1)c(=O)n2C (stereo not given) | 1 | -1 | 2 | -2 | 7 | . | .
CC(C)(C)OC(=O)NNC(=S)NC1CCCCC1 | 1 | 2 | 16* | -14 | 0 | -1 | 3
c1ccc(CNc2nc3ccccc3n3cnnc23)cc1 | 2 | 2 | -3 | -2 | 2 | . | .
Cc1ccc(NC(=O)c2ccc(OC(=O)c3ccco3)cc2)cc1 | -1 | 2 | 18* | -5 | 1 | 0 | 2
COc1ccc(Oc2c(Cl)cnn(CC(=O)C(c3ccccc3)c3ccccc3)c2=O)cc1 | -32 | . | . | . | -28 | . | .
Cc1ccccc1NC(=O)c1cccc(NC(=O)c2ccco2)c1 | -2 | -1 | 15* | -3 | 2 | -1 | 0
CCOC(=O)[C@]12CCCCC/C=C\1N(Cc1ccc(OC)cc1)C(=O)[C@H]2CC(=O)NCc1ccccc1 | -1 | . | . | . | -9 | . | .
Oc1cc2c(cc1CN1CCN(c3ncccn3)CC1)OCO2 | -2 | -1 | 17* | -4 | 0 | -1 | 123*
Cc1cnc(N)nc1-c1ccccc1 | -1 | -1 | 29* | -1 | 4 | 0 | -4
Cc1ccc2cc(CCNC(=O)C(C)C)c(=O)[nH]c2c1C | -1 | 0 | 16* | -1 | -4 | -1 | -6
COc1ccc(OC)c(CN2CCN(C(=O)c3cccs3)CC2)c1 | -1 | -1 | 33* | -14 | 5 | 0.8* | 91*
CCC/C(O)=C1\C(=O)CCCC1=NCCc1ccc(OCC)c(OCC)c1 | -2 | 0 | 15* | -1 | -5 | -1 | -3
Cc1ccc(C(=O)N2CCN(c3ncnc4c(C)csc34)CC2)cc1 | 4 | -1 | 6 | -4 | -1 | . | .
Cc1cccc(OCC(=O)Nc2nnc(S(=O)(=O)N3CCC(C)CC3)s2)c1 | -2 | 0 | 17* | -3 | -8 | -1 | -2
Cc1ccccc1-n1c(SC(C)C(=O)NCC2CCCO2)nnc1-c1ccncc1 (stereo not given) | -2 | 0 | 15* | -8 | -1 | 0 | -1
O=C(NCCN1CCC(Cc2ccccc2)CC1)C1CCCN(S(=O)(=O)c2ccc(Br)s2)C1 (stereo not given) | -15 | . | . | . | -16 | . | .
Cc1c(-c2cccc(NC(=O)c3cccs3)c2)nc2ncccn12 | 1 | 2 | 15* | -11 | 2 | -1 | 7
O=C(CN1C(=O)S/C(=C\C=C\c2ccccc2)C1=O)NC1CCS(=O)(=O)C1 (stereo not given) | 7 | 3 | 7 | -7 | 0 | . | .
O=C(NCC(=O)N(c1cccnc1)C(C(=O)NCc1ccco1)c1ccccc1)c1ccco1 (stereo not given) | 2 | 0 | 15* | -8 | -4 | 0 | 10
Nc1ccc(S(=O)(=O)Nc2ccnn2-c2ccccc2)cc1 | 6 | -1 | 19* | -11 | 2 | -1 | -4
COC(=O)C1=C(Cn2cnc3ccccc32)NC(=O)NC1c1cc(C)ccc1C (stereo not given) | -9 | 0 | 73* | -9 | 4 | . | 46*
COc1ccc(CN2CCN(C(=O)c3cccs3)CC2)cc1 | -1 | 0 | 29* | -3 | 8 | 0 | 50*
CCOC(=O)C(CNc1ccc(O)cc1)NC(=O)c1ccccc1 (stereo not given) | -2 | 0 | . | . | 5 | . | .
SMILES | NPR1 activator | MsrA inh | HTR2A ag | MsrA act | NPR2 activator | MOR ag counter | HTR2A ag conf
O=C1Nc2ccccc2/C1=C/c1ccc([N+](=O)[O-])cc1 | -9 | 2 | 28* | -4 | -3 | 1.0* | -1
CN(/N=C/c1ccncc1)C1=NCCN1 | -3 | -2 | -4 | -1 | 4 | . | .
O=C(COC(=O)/C=C/c1ccc(C(F)(F)F)cc1)NCC1CCCCC1 | -1 | -1 | 25* | -2 | -3 | -1 | -5
CN=c1scc(-c2cccs2)n1/N=C/c1ccc(O)c(O)c1O | 11 | 2 | 2 | -6 | 2 | . | .
Cc1ccccc1-n1c(SCC(=O)NCC2CCCO2)nnc1-c1ccncc1 (stereo not given) | 1 | 0 | -2 | -2 | 3 | . | .
CCCC1CCC2(CC1)CCC2OC(=O)Nc1cccc(Cl)c1 (stereo not given) | 2 | . | . | . | -2 | . | .
C=CCN=C1CC(C)(C)CC(=O)/C1=C(\O)c1ccccc1 | 3 | 1 | 1 | -11 | 1 | . | .
CCCCNc1c(-c2ccc(OC)c(Sc3ccc(OC)cc3)c2)nc2cnccn12 | -2 | 0 | 7 | -2 | -9 | . | .
Cc1nc(N2CCN(C(=O)c3ccco3)CC2)c(C#N)c2c1CCCC2 | -4 | 0 | -2 | -3 | -4 | . | .
CC(=O)c1cnc(Nc2ccccc2)s1 | -4 | 5 | 0 | -2 | -1 | . | .
CCC1(c2ccc(F)cc2)NC(=O)N(CC(=O)Nc2ccccc2C)C1=O (stereo not given) | 1 | -1 | 14* | -2 | 0 | -1 | -4
Cc1csc2c(N3CCN(C(=S)Nc4ccc(F)cc4F)CC3)ncnc12 | -1 | -1 | 34* | -1 | 4 | -1 | 5
COc1ccccc1C(=O)NNC(=O)C1CC=CCC1 (stereo not given) | 4 | 0 | 19* | 2 | -2 | -1 | 1
O=C(NCCc1ccccc1)C1CCCN(c2ncnc3c2nc2n3CCCCC2)C1 (stereo not given) | 0 | 0 | 15* | -2 | 4 | -1 | -5
CC1(c2nnnn2C2CCCCC2)CCCC(=O)N1CCc1ccc(O)cc1 (stereo not given) | -1 | . | . | . | 5 | . | .
OCCNc1ncnc2c1ncn2[C@H]1CN(Cc2ccncc2)C[C@@H](CO)O1 | 4 | -1 | 15* | 1 | -2 | . | -5
CC(=O)OCCCN1C(=O)CCC12CCC(C)CC2 (stereo not given) | 1 | . | . | . | -2 | . | .
O=[N+]([O-])c1ccc(-c2ccc(C=Nc3cccc4ccccc34)o2)cc1 | 6 | 4 | 2 | -4 | -7 | . | .
CCCCNc1c(-c2cc3ccccc3o2)nc2nc(C)cc(C)n12 | 2 | 3 | 18* | -7 | -2 | 0.8* | 5
CN(C)CC(=O)N[C@@H]1C[C@@H]2O[C@@H](CO)CC[C@@H]2O[C@@H]1CCc1ccc(C#Cc2ccccc2)cc1 | 9 | . | . | . | -5 | . | .
O=C(CCC(=O)N1CCN(c2ccccc2F)CC1)c1ccc(Cl)s1 | 2 | 0 | 19* | -9 | 4 | 0 | -5
C=CCN1[C@@H](Cc2ccccc2)COc2cc(F)ccc2S1(=O)=O | 5 | . | . | . | 1 | . | .
